Rpn11 inh: inhibitors of human proteasome Rpn11; inhibition, % at 20 µM; AID 588493; human 26S proteasome, Ub4-pepOG fluorescence polarization; 20S core pre-blocked with epoxomicin; O00487; hit rate 0.59% among 360,000;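 active = inhibition at 20 µM, scaled to each plate's controls, above about 33%, limit read from the data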
Rin1 Abl inh: blocks binding of human Rin1 to Abl. P00519+Q13671. TR-FRET Rin1/Abl binding, biochemical. inhibition, % at 7.35 µM. hit rate 0.4% among 360,000; in the data active = inhibition above about 5%, passing the limit was not always enough
IDE cell inh: cellular human IDE inhibition; P14735; HEK cells, FAbetaB cleavage, fluorescence polarization; inhibition, % at 5.59 µM; hit rate 0.41% among 320,000;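 active = percent inhibition above the average of all tested compounds plus 3 SD, set per screening campaign, cut at about 16% in these data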;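 note: IDE supplied by intact live HEK cells; FP after avidin binding of uncleaved biotin substrate so inhibition keeps polarization high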
Target sequence (P14735 whole entry, looked up): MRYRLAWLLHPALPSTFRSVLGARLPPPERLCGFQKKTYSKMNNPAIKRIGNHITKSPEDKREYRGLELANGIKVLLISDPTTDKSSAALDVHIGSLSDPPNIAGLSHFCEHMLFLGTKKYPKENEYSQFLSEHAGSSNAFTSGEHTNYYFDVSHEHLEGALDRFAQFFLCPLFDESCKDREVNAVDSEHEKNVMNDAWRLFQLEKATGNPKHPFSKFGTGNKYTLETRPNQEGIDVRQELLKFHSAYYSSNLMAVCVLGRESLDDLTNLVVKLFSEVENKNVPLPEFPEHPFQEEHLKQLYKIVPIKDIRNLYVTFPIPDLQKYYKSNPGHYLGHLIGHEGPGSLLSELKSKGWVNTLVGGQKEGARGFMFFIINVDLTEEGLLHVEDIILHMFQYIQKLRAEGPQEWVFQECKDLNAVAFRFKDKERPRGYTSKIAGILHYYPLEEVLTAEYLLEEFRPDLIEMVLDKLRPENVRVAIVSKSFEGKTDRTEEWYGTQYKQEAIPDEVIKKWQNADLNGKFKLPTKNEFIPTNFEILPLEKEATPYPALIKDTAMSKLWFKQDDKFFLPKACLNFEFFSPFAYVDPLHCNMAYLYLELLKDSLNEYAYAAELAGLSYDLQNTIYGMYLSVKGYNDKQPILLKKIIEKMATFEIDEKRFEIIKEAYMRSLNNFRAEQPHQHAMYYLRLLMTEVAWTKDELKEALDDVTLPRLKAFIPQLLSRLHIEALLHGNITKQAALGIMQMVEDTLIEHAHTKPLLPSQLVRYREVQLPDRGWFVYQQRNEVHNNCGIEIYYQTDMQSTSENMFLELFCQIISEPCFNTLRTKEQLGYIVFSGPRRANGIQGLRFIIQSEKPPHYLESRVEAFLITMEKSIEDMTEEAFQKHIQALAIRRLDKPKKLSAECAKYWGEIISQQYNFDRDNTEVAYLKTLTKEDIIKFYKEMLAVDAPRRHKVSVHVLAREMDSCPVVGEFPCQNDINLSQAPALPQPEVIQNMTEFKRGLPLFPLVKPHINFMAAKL
Calb FLC: affects C. albicans growth with fluconazole; hit rate 0.57% among 300,000; growth inhibition, % (test concentration not listed); C. albicans CaCi-2 (fluconazole-resistant clinical isolate) + fluconazole, Alamar Blue growth, 48 h;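 active = growth inhibition above about 58% in most replicates, limit read from the data, passing the limit was not always enough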;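 note: all wells also contain fluconazole at 8 µg/ml as a sub-toxic cotreatment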
IDE act: activators of human insulin-degrading enzyme in cells; P14735; HEK cells, FAbeta-B cleavage, fluorescence polarization; 0% vehicle, 100% cell-free pure enzyme wells; activation, % at 5.96 µM; hit rate 0.073% among 340,000; AID 493087;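 active = activation above the mean of all tested compounds plus 3 SD, set per screening campaign, cut at about 17% in these data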
TPT1 inh: inhibitors of Candida albicans tRNA 2'-phosphotransferase TPT1; hit rate 0.81% among 300,000; recombinant caTPT1, FP RNA substrate dephosphorylation; inhibition, % at 5 µM;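 active = inhibition above the mean of all tested compounds plus 3 SD, set per screening campaign, cut at about 24% in these data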
Hits are given with their value; ! = not confirmed by another sample. In the library only some 2.3% were active in any assay of this set; here they are far more common.

Results for O=[N+]([O-])c1ccc2[nH]c3nc4ccccc4nc3c2c1 ?
Rpn11 inh: inactive; Rin1 Abl inh: inactive; IDE cell inh: inactive; Calb FLC: inactive; IDE act: inactive; TPT1 inh: inactive

How did Cc1noc(/C=C/c2ccccn2)c1[N+](=O)[O-] do in these assays?
Rpn11 inh: inactive; Rin1 Abl inh: inactive; IDE cell inh: inactive; Calb FLC: 84.8; IDE act: inactive; TPT1 inh: inactive

How did COc1ccc(C(=O)NNC(=S)NC(=O)c2ccc(Cl)cc2)cc1 do in these assays?
IDE cell inh: inactive; Calb FLC: 88; TPT1 inh: inactive

How did O=C(c1ncn(Cc2ccccc2)c1C(=O)N1CCc2ccccc2C1)N1CCc2ccccc2C1 do in these assays?
Rpn11 inh: inactive; Rin1 Abl inh: inactive; IDE cell inh: inactive; IDE act: inactive

Results for CCOC(=O)CC1CCCCN1C(=O)c1cc(COc2cccc3cnccc23)on1 (configuration not stated) ?
Rpn11 inh: inactive; Rin1 Abl inh: inactive; IDE cell inh: inactive; Calb FLC: inactive; IDE act: inactive; TPT1 inh: inactive

What do the screens show for `COc1ccc2oc(C(=O)OCC(=O)NC3CCCCC3)c(C)c2c1`?
Rpn11 inh: inactive; Rin1 Abl inh: inactive; IDE cell inh: inactive; Calb FLC: inactive; IDE act: inactive; TPT1 inh: inactive

How did CCOc1ccc(-n2c(-c3ccc(OC)cc3)c[n+]3c2CCCCC3)cc1 do in these assays?
Rpn11 inh: inactive; Rin1 Abl inh: inactive; IDE cell inh: inactive; Calb FLC: 110; IDE act: inactive; TPT1 inh: inactive

Results for CNC(=O)COc1coc(CN2CCN(c3ccccc3F)CC2)cc1=O ?
Rpn11 inh: inactive; Rin1 Abl inh: inactive; IDE cell inh: inactive; Calb FLC: inactive; IDE act: inactive; TPT1 inh: inactive

Results for COc1ccc(CCN2C(=O)C=CC2=O)cc1OC ?
Rpn11 inh: inactive; Rin1 Abl inh: inactive; IDE act: inactive

Results for COc1ccc(-c2c[n+]3c(n2-c2ccccc2)CCCCC3)cc1 ?
Rpn11 inh: inactive; Rin1 Abl inh: inactive; IDE cell inh: inactive; Calb FLC: 112; IDE act: inactive; TPT1 inh: inactive

Results for O=C1CN(C(=O)COC(=O)c2cccs2)c2ccccc2N1 ?
Rpn11 inh: inactive; Rin1 Abl inh: inactive; IDE cell inh: inactive; IDE act: inactive

Results for C=C(C)CNC(=S)N/N=C1\CCCCc2ccccc21 ?
Rpn11 inh: inactive; Rin1 Abl inh: inactive; IDE cell inh: inactive; Calb FLC: 93; IDE act: inactive; TPT1 inh: inactive

How did NC(=O)c1c(NC(=O)c2ccco2)sc2c1CCC2 do in these assays?
Rpn11 inh: inactive; Rin1 Abl inh: inactive; IDE cell inh: inactive; Calb FLC: 92; IDE act: inactive; TPT1 inh: inactive

Results for CCCn1cc([C@@H]2C[C@H]3CN(Cc4cccc(Cl)c4)C(=O)[C@]34CCCN24)c(C)n1 ?
Rpn11 inh: inactive; Rin1 Abl inh: inactive; IDE cell inh: inactive; Calb FLC: inactive; IDE act: inactive; TPT1 inh: inactive

What do the screens show for `COc1ccc(CNC(=O)Cn2ccc3cc(S(=O)(=O)N4CCCC4)ccc32)cc1OC`?
Rpn11 inh: inactive; Rin1 Abl inh: inactive; IDE cell inh: inactive; Calb FLC: inactive; IDE act: inactive; TPT1 inh: inactive

What do the screens show for `Cc1ccccc1Nc1ncccc1C(=O)N1CCOCC1`?
Rpn11 inh: inactive; Rin1 Abl inh: inactive; IDE cell inh: inactive; Calb FLC: 109; IDE act: inactive; TPT1 inh: inactive

What do the screens show for `CCCOc1cccc(-c2nnc(NC(=O)c3ccco3)s2)c1`?
Rpn11 inh: inactive; Rin1 Abl inh: inactive; IDE cell inh: inactive; Calb FLC: 88.3; IDE act: inactive; TPT1 inh: inactive

Results for CCCCn1c(N)c(N(CC)C(=O)c2cccc(S(=O)(=O)N3CCN(C)CC3)c2)c(=O)[nH]c1=O ?
Rpn11 inh: inactive; Rin1 Abl inh: inactive; IDE cell inh: inactive; Calb FLC: inactive; IDE act: inactive; TPT1 inh: inactive

How did O=C(Nc1cccc(C(F)(F)F)c1)c1ccc2sc([C@@H]3O[C@H](CO)[C@H](O)[C@H](O)[C@H]3O)nc2c1 do in these assays?
Rpn11 inh: inactive; Rin1 Abl inh: inactive

What do the screens show for `N=c1c2c(-c3ccccc3)c(-c3ccccc3)n(Cc3ccccc3)c2ncn1CCO`?
Rpn11 inh: inactive; Rin1 Abl inh: inactive; IDE cell inh: inactive; Calb FLC: 96.6; IDE act: inactive; TPT1 inh: inactive

Results for COc1ccc(N(CC(=O)Nc2ccccc2C(N)=O)S(=O)(=O)c2ccc(C)c([N+](=O)[O-])c2)cc1 ?
Rpn11 inh: inactive; Rin1 Abl inh: inactive; IDE cell inh: inactive; Calb FLC: 95; IDE act: inactive; TPT1 inh: inactive

Results for CCCC(=O)NC(c1ccccc1Cl)c1ccc2cccnc2c1O (configuration not stated) ?
Rpn11 inh: inactive; Rin1 Abl inh: inactive; IDE cell inh: inactive; Calb FLC: 82.5; IDE act: inactive; TPT1 inh: inactive

How did O=C(NNC(=O)c1ccc2ccccc2c1O)c1ccccc1Cl do in these assays?
Rpn11 inh: inactive; Rin1 Abl inh: inactive; IDE cell inh: inactive; Calb FLC: 85.7; IDE act: inactive; TPT1 inh: inactive

How did CCCCC(=O)NNC(=S)NC(=O)c1ccc(C)cc1 do in these assays?
Rpn11 inh: inactive; Rin1 Abl inh: inactive; IDE cell inh: inactive; Calb FLC: 101.4; IDE act: inactive; TPT1 inh: inactive

Results for O=c1c2ccccc2nc(-c2ccccc2Cl)n1O ?
Rpn11 inh: inactive; Rin1 Abl inh: inactive; IDE cell inh: inactive; Calb FLC: inactive; IDE act: inactive; TPT1 inh: inactive

What do the screens show for `O=C(C1CC(=O)N(c2ccc3c(c2)OCCO3)C1)N1CCN(S(=O)(=O)c2ccccc2F)CC1` (configuration not stated)?
Rpn11 inh: inactive; Rin1 Abl inh: inactive; IDE act: inactive

What do the screens show for `Nc1c(NC=O)c(=O)n(Cc2ccccc2)c(=O)n1Cc1ccccc1`?
Rpn11 inh: inactive; Rin1 Abl inh: inactive; IDE cell inh: inactive; Calb FLC: inactive; IDE act: inactive; TPT1 inh: inactive

What do the screens show for `C/C(=N\Nc1cc(N2CCOCC2)ncn1)c1ccc(O)cc1`?
Rpn11 inh: inactive; Rin1 Abl inh: inactive; IDE cell inh: inactive; Calb FLC: inactive; IDE act: inactive; TPT1 inh: inactive

How did O=C(CNC(=O)c1ccc(S(=O)(=O)N2CCCC2)cc1)N/N=C/c1ccccc1 do in these assays?
Rpn11 inh: inactive; Rin1 Abl inh: inactive; IDE cell inh: inactive; Calb FLC: inactive; IDE act: inactive; TPT1 inh: inactive

What do the screens show for `C/C(=N\NC(=O)CSCc1ccccc1Cl)c1cc(O)ccc1O`?
Rpn11 inh: inactive; Rin1 Abl inh: inactive; IDE cell inh: inactive; Calb FLC: 95.0; IDE act: inactive; TPT1 inh: inactive
